{
  "source": "paper PMC5700166",
  "data": [
    {"biological_target": "T1, GST-Nv-NF-kB (Cys allele) (Nematostella vectensis, UniProt E5G601 2-411)", "T1 sequence": "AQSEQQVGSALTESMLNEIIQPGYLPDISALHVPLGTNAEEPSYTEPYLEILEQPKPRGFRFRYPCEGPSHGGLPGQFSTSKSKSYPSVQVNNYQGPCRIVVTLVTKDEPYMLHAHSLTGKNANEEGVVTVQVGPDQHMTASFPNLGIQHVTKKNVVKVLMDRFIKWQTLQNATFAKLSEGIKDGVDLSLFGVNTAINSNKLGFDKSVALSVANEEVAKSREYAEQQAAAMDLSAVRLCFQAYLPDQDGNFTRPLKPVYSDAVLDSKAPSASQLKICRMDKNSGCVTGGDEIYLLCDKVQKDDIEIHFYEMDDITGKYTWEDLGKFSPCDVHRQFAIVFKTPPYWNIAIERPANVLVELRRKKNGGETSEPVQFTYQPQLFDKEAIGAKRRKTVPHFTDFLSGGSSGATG", "assay": "protein-binding microarray (PBM); PBM: ~300 nM protein, 6 mM HEPES pH 7.8, 80 mM KCl, 0.5 mM EDTA, 0.5 mM EGTA, 6% glycerol, 35 ng/ul poly-dIdC, 1% milk, 1 h, room temperature; high values mean tight binding", "settings": "dsDNA, one strand shown", "units": {"binding signal": "z-score"}, "values": [
      {"sequence": "CCGATTAACATCACATATTTCCCTGATGTTAATCGGGTCTTGATTCGCTTGACGCTGCTG", "binding signal": 4.97},
      {"sequence": "CCGATTAACATCACTTGGGAAACTGATGTTAATCGGGTCTTGATTCGCTTGACGCTGCTG", "binding signal": 2.05},
      {"sequence": "CCGATTAACATCACGGGAAACCCTGATGTTAATCGGGTCTTGATTCGCTTGACGCTGCTG", "binding signal": 4.16},
      {"sequence": "CCGATTAACATCAGGGTATTCCATGATGTTAATCGGGTCTTGATTCGCTTGACGCTGCTG", "binding signal": 4.62},
      {"sequence": "CCGATTAACATCACAGGGAATTCTGATGTTAATCGGGTCTTGATTCGCTTGACGCTGCTG", "binding signal": 5.56},
      {"sequence": "CCGATTAACATCAGGGGGAGAGATGATGTTAATCGGGTCTTGATTCGCTTGACGCTGCTG", "binding signal": 3.66}
    ]},
    {"biological_target": "T2, GST-Co-NF-kB (Capsaspora owczarzaki, UniProt F1ARL5 200-546)", "T2 sequence": "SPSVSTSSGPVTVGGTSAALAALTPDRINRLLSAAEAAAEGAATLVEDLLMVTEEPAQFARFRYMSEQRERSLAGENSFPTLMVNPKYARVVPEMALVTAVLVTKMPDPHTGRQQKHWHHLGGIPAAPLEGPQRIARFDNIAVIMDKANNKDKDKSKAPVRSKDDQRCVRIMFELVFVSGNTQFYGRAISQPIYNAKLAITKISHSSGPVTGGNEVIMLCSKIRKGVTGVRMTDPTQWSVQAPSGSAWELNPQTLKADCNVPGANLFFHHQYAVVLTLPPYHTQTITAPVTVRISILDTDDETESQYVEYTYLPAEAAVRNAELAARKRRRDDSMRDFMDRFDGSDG", "assay": "protein-binding microarray (PBM); PBM: ~300 nM protein, 6 mM HEPES pH 7.8, 80 mM KCl, 0.5 mM EDTA, 0.5 mM EGTA, 6% glycerol, 35 ng/ul poly-dIdC, 1% milk, 1 h, room temperature; Ap Aiptasia and Nv Nematostella (sea anemones) / Co Capsaspora / Aq Amphimedon (sponge) / Dm Drosophila / Hu human; RHD is the Rel homology domain; high values mean tight binding", "settings": "dsDNA, one strand shown", "units": {"binding signal": "z-score"}, "values": [
      {"sequence": "CCGATTAACATCAAATAGGGAATTGATGTTAATCGGGTCTTGATTCGCTTGACGCTGCTG", "binding signal": 1.54},
      {"sequence": "CCGATTAACATCACGTTATTCCCTGATGTTAATCGGGTCTTGATTCGCTTGACGCTGCTG", "binding signal": 2.74},
      {"sequence": "CCGATTAACATCAAGGGATTTTCTGATGTTAATCGGGTCTTGATTCGCTTGACGCTGCTG", "binding signal": 1.57},
      {"sequence": "CCGATTAACATCAGGAGTTACCCTGATGTTAATCGGGTCTTGATTCGCTTGACGCTGCTG", "binding signal": 2.23},
      {"sequence": "CCGATTAACATCAGGGATTTCTATGATGTTAATCGGGTCTTGATTCGCTTGACGCTGCTG", "binding signal": 1.22},
      {"sequence": "CCGATTAACATCAGGGAACAACCTGATGTTAATCGGGTCTTGATTCGCTTGACGCTGCTG", "binding signal": 1.05},
      {"sequence": "CCGATTAACATCAGAATGCCCCCTGATGTTAATCGGGTCTTGATTCGCTTGACGCTGCTG", "binding signal": 2.56},
      {"sequence": "CCGATTAACATCAACTAATTCCCTGATGTTAATCGGGTCTTGATTCGCTTGACGCTGCTG", "binding signal": 3.13},
      {"sequence": "CCGATTAACATCAGGGAGCCCCCTGATGTTAATCGGGTCTTGATTCGCTTGACGCTGCTG", "binding signal": 2.5},
      {"sequence": "CCGATTAACATCACCCGGGAAAATGATGTTAATCGGGTCTTGATTCGCTTGACGCTGCTG", "binding signal": 5.18},
      {"sequence": "CCGATTAACATCAGGGGGATGGATGATGTTAATCGGGTCTTGATTCGCTTGACGCTGCTG", "binding signal": 3.52},
      {"sequence": "CCGATTAACATCAGACTTCCCCATGATGTTAATCGGGTCTTGATTCGCTTGACGCTGCTG", "binding signal": 4.24},
      {"sequence": "CCGATTAACATCAGGGAATGTACTGATGTTAATCGGGTCTTGATTCGCTTGACGCTGCTG", "binding signal": 2.29},
      {"sequence": "CCGATTAACATCACACATTTCCCTGATGTTAATCGGGTCTTGATTCGCTTGACGCTGCTG", "binding signal": 4.08},
      {"sequence": "CCGATTAACATCAACCACCCCCCTGATGTTAATCGGGTCTTGATTCGCTTGACGCTGCTG", "binding signal": 4.22},
      {"sequence": "CCGATTAACATCAGGGATTCCCATGATGTTAATCGGGTCTTGATTCGCTTGACGCTGCTG", "binding signal": 2.91},
      {"sequence": "CCGATTAACATCAATTCCCAAGGTGATGTTAATCGGGTCTTGATTCGCTTGACGCTGCTG", "binding signal": 2.02},
      {"sequence": "CCGATTAACATCAGAATTACCCATGATGTTAATCGGGTCTTGATTCGCTTGACGCTGCTG", "binding signal": 2.12},
      {"sequence": "CCGATTAACATCAGGGGTTTACCTGATGTTAATCGGGTCTTGATTCGCTTGACGCTGCTG", "binding signal": 1.56},
      {"sequence": "CCGATTAACATCAGACAATTCCCTGATGTTAATCGGGTCTTGATTCGCTTGACGCTGCTG", "binding signal": 2.28},
      {"sequence": "CCGATTAACATCACCCATCCCCCTGATGTTAATCGGGTCTTGATTCGCTTGACGCTGCTG", "binding signal": 3.26},
      {"sequence": "CCGATTAACATCACTTCCCCCCATGATGTTAATCGGGTCTTGATTCGCTTGACGCTGCTG", "binding signal": 8.31},
      {"sequence": "CCGATTAACATCATCCCCGTGTCTGATGTTAATCGGGTCTTGATTCGCTTGACGCTGCTG", "binding signal": 4.49},
      {"sequence": "CCGATTAACATCAGGGAATGCACTGATGTTAATCGGGTCTTGATTCGCTTGACGCTGCTG", "binding signal": 1.11},
      {"sequence": "CCGATTAACATCAATTTTCCCAATGATGTTAATCGGGTCTTGATTCGCTTGACGCTGCTG", "binding signal": 3.99},
      {"sequence": "CCGATTAACATCAGTTCCCCCCATGATGTTAATCGGGTCTTGATTCGCTTGACGCTGCTG", "binding signal": 8.97},
      {"sequence": "CCGATTAACATCACGAGTTTCCCTGATGTTAATCGGGTCTTGATTCGCTTGACGCTGCTG", "binding signal": 3.63},
      {"sequence": "CCGATTAACATCAAGCGTTCCCCTGATGTTAATCGGGTCTTGATTCGCTTGACGCTGCTG", "binding signal": 4.53},
      {"sequence": "CCGATTAACATCAGGGGAGTAAATGATGTTAATCGGGTCTTGATTCGCTTGACGCTGCTG", "binding signal": 4.51},
      {"sequence": "CCGATTAACATCAAATTTCCCGCTGATGTTAATCGGGTCTTGATTCGCTTGACGCTGCTG", "binding signal": 4.99},
      {"sequence": "CCGATTAACATCAGGAGAACCCCTGATGTTAATCGGGTCTTGATTCGCTTGACGCTGCTG", "binding signal": 1.26}
    ]}
  ]
}
